# Compound activity deposited in PubChem by National Center for Advancing Translational Sciences (NCATS).
# Hits are enriched below; roughly 2.4% of the tested compounds scored in any of these assays.
# DNA Pol III inh: blocks replication by bacterial DNA polymerase III holoenzyme | reconstituted DNA polymerase III holoenzyme replication, biochemical | Potency, µM (series often up to 57.1 µM), without a hit: at the highest dose activity change, negative = inhibition | 71,000 tested, 0.25% active | AID 603; further: potency means the concentration at half of the fitted maximal effect; on the % scale 0 is the no-effect control and ±100 the full control effect
#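 Reconstituted *E. coli* holoenzyme (0.35 nM Pol III, 1 nM beta, 154 nM SSB, 2 nM primase) was preincubated with compound for 15 min at RT. Synthesis on 1.4 nM ssM13Gori ran 35 min, then was stopped with PicoGreen/EDTA and read as dsDNA fluorescence.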
# Hsp90 Hop PPI: changes Hsp90-Hop TPR2A binding signal, up or down | AlphaScreen TPR2A-His6 binding biotin-Hsp90 C-terminal peptide | Potency, µM (highest dose often 57 µM), for inactives: at the highest dose activity change, negative = inhibition | 71,000 tested, 0.44% active; active means well fitted curve in either direction with a large enough effect; inconclusive means small, poorly fitted or top-dose-only effect, or another doubt; further: potency means the concentration at half of the fitted maximal effect; on the % scale 0 is the no-effect control and ±100 the full control effect
# BRCT inh red: BRCT-phosphoprotein interaction inhibition (red fluorophore) | P38398 | BRCT-phosphopeptide binding, red fluorescence polarization | Potency, µM (highest dose often 76.9 µM), for inactives: at the highest dose activity change, negative = inhibition, actives largely listed as inhibitors | 75,000 tested, 0.03% active; further: on the % scale 0 is the no-effect control and ±100 the full control effect
# Target sequence (P38398 whole entry, looked up): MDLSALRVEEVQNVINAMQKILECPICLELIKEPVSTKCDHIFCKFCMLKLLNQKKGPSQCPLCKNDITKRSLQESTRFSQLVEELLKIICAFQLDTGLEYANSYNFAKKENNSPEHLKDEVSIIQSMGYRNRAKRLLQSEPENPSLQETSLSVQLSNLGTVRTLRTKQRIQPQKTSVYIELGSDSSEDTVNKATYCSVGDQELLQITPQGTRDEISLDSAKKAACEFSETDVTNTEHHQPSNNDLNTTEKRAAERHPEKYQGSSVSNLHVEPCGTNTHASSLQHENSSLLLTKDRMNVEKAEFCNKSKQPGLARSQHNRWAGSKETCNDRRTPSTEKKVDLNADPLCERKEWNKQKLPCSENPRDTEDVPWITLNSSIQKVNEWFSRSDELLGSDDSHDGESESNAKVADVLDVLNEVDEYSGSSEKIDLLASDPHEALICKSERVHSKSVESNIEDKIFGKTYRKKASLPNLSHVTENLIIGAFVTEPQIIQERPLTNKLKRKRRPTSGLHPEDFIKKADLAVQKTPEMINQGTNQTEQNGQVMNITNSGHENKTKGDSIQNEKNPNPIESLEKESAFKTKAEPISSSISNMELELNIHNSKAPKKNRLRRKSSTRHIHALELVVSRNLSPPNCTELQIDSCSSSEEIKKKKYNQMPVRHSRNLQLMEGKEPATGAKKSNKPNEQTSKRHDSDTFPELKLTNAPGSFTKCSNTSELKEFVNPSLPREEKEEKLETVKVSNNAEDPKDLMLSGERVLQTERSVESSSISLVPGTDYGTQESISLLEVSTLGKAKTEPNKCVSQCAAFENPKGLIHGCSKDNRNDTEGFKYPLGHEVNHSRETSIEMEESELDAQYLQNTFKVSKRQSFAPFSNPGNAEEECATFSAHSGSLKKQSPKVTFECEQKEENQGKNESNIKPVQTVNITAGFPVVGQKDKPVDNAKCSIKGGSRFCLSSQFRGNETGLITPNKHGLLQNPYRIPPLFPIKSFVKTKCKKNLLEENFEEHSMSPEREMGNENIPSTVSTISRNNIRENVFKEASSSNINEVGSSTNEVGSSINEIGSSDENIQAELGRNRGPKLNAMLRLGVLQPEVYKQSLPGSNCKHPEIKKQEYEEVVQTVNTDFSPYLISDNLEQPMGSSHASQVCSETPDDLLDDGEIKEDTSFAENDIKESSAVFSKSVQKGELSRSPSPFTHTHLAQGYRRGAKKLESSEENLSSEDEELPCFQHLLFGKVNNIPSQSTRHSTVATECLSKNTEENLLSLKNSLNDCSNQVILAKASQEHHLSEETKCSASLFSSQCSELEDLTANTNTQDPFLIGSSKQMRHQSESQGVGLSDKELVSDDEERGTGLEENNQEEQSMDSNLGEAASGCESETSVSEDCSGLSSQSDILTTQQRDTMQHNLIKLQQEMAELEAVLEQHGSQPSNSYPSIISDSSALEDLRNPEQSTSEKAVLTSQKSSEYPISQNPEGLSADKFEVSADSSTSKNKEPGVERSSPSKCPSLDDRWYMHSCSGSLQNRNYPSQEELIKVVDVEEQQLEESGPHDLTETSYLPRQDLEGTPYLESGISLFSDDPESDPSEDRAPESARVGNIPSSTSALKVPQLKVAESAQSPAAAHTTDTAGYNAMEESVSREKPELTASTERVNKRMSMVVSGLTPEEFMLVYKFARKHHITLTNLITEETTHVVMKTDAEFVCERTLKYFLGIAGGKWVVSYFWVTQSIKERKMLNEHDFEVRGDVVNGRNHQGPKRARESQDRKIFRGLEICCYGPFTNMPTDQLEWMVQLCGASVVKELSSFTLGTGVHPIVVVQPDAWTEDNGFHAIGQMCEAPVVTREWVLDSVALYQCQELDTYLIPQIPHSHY
#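 Fluorescence polarization: 100 nM His-tagged BRCA1 BRCT with 100 nM TAMRA-labelled phospho-BACH1 decapeptide, phosphate buffer pH 7.3 with 150 mM NaCl, DTT, 0.01% Tween 20; 12 min RT. Binding inhibition seen as FP decrease.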
# Tau filament bind: binds recombinant human tau filaments | P10636 | recombinant tau filaments, thioflavin S fluorescence, 15 h; filaments grown with octadecylsulfate alongside compound | Potency, µM (top dose mostly 57.1 µM), inactives show top-dose activity change, negative = inhibition | 71,000 tested, 2% active | AID 596;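 further: potency means the concentration at half of the fitted maximal effect; on the % scale 0 is the no-effect control and ±100 the full control effect; actives lower thioflavin S fluorescence by blocking filaments or displacing dye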
#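 His-tagged recombinant human tau (exons 2, 3 and 10 included), 1 uM, was induced to fibrillize by 30 uM sodium octadecylsulfate with compound present. After 15 h at 37 C, thioflavine S fluorescence (ex 450, em 510 nm) was read.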
# YjeE inh: YjeE (TsaE) inhibition, E. coli | P0AF67 | purified YjeE enzyme, qHTS inhibition assay | Potency, µM | 71,000 tested, 0.05% active
#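 Fluorescence polarization of a BODIPY Texas Red–ADP probe (2 uM) bound to purified YjeE (10 uM) was read after 15 min room-temperature incubation with compounds. Loss of polarization marks inhibitors; ADP serves as titrated control.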
# BRCT inh green: blocks human BRCA1 BRCT binding to phosphopeptide, green readout. 75,000 tested, 0.05% active. BRCA1 BRCT-phosphopeptide binding, green fluorescence polarization. Potency, µM (titrated, usually from 76.9 µM), inactives show top-dose activity change, negative = inhibition, most hits filed as inhibitors. P38398;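 further: potency means the concentration at half of the fitted maximal effect; plate controls were peptide without protein for full effect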
#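 Compounds were incubated for 12 min at room temperature with a complex of 100 nM fluorescein-tagged pBACH1 decapeptide and 250 nM His-tagged BRCT protein. Buffer was phosphate pH 7.3 with EDTA, DTT and Tween 20. Disruption of binding lowers the polarization signal.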
# The depositor's hits bear a star; i = inactive; u = inconclusive; x = not tested or not shown; ! = not confirmed by another sample; [ ] = dose if it differs, or a comment. Unless noted, the call rests on the fitted dose curve; in most records, active means well fitted curve in the direction sought with a large enough effect; inconclusive means small, poorly fitted or top-dose-only effect, or another doubt; inactive means no such curve, though single readings can be large; an effect the other way counts as inactive or inconclusive.
SMILES,DNA Pol III inh,Hsp90 Hop PPI,BRCT inh red,Tau filament bind,YjeE inh,BRCT inh green
CNC(=O)c1c(NC(=O)c2nc3ccccc3s2)sc2c1CCC2,-7%,0%,0%,0.63µM*,i,8%
CSc1cc2c(cc1C(F)(F)F)N(C(=O)Nc1cccnc1)CC2,6%,0%,0%,37%,i,-4%
Cc1cc(NC(=O)Cc2cccs2)no1,-14%,-17%,-9%,16µM*,i,-1%
CCN(CC)CCC[C@H](C)Nc1c2ccc(Cl)cc2nc2ccc(OC)cc12,32µM*!,2%[26 µM],-1%[34.4 µM],x,i,u
CC(=O)O[C@H]1CC[C@]2(C)C(=CC[C@H]3[C@H]4C[C@H]5O[C@]6(CC[C@H](C)CN6)[C@H](C)[C@@H]5[C@]4(C)CC[C@@H]32)C1,-3%[11.4 µM],-4%[11 µM],1%[15.4 µM],-1%[11.4 µM],i,-3%[15.4 µM]
Nc1ncnc2nc[nH]c12.Nc1ncnc2nc[nH]c12.[Cl][Pt]([Cl])([Cl])[Cl],2.5µM*,-5%[11 µM],x,0%[11.4 µM],i,x
CCOC(=O)CS(=O)(=O)c1nc(-c2ccccc2)cc(C(F)(F)F)n1,-1%,-2%,1%,20µM*,i,1%
Cc1cc(C)c(S(=O)(=O)Nc2ccc(C(=O)O)c(O)c2)cc1C,x,x,-1%,x,x,0%
CCN(CCO)CCCC(C)Nc1ccnc2cc(Cl)ccc12 (stereo unspecified),x,x,-2%,x,x,-3%[3.08 µM]
COc1cccc(Cn2c(=O)c(-c3ccc(F)c(F)c3)nc3cncnc32)c1,-10%,-12%,1%,10µM*,i,1%
COCCn1c(=O)cnc2cnc(Oc3ccc(OC)cc3)nc21,-3%,-4%,1%,-6%,i,0%
O=C(CN1CCCC1)NCC12CC3CC(CC(C3)C1)C2,0%,-9%,1%,32µM*,i,0%
CC1=NNC(=S)NCCCN2CCN(CCCNC(=S)NN=C(C)C=NNC(=S)NCCCN3CCN(CCCNC(=S)NN=C1)CC3)CC2,-13%[11.4 µM],4µM*,0%[15.4 µM],u,i,-3%[15.4 µM]
Cc1cnc(CNc2ncnc3ccc(-c4ccc(C(=O)N(C)C)cc4)cc23)cn1,-7%,1%,-3%,-6%,i,0%
CC[C@H](NC(C)C)[C@H](O)c1ccc(O)c2[nH]c(=O)ccc12,-2%,0%,-1%,32µM*,i,-3%
COc1ccc(CCNC(=O)COC(=O)c2ccco2)cc1OC,-3%,0%,2%,-6%,i,-1%
COc1ccc(Nc2ccc3c(c2)=NC2(CCCCC2)[N+]=3[O-])cc1,-9%,u,1%,16µM*,i,2%
CCOc1ccc(-c2nc(-c3ccccc3)no2)cc1OCC,0%,10%,-2%,122%,i,0%
O=C(OCc1cc(=O)n2c(n1)sc1ccccc12)c1ccc2c(=O)n3c(nc2c1)CCC3,-7%,-2%,-6%,6.3µM*,i,-5%
CCOC(=O)c1c(C)[nH]c(C(=O)CN2CCOCC2)c1C,-2%,-1%,1%,8%,i,-1%
CN(C)CCCN1c2ccccc2Sc2ccccc21,-2%[25.6 µM],-8%[26 µM],1%,10µM*,i,-2%[3.08 µM]
O=C(O)COCCN1CCN([C@@H](c2ccccc2)c2ccc(Cl)cc2)CC1,1%[25.6 µM],0%[26 µM],-1%[34.4 µM],1%[25.6 µM],i,1%[34.4 µM]
Cc1cc2nc([C@H](C)C(=O)c3ccc(Cl)cc3)c(=O)[nH]c2cc1C,-9%[11.4 µM],-2%[11 µM],-1%[15.4 µM],24%[11.4 µM],i,12%[15.4 µM]
OCCN(CCO)c1nc(N2CCCCC2)c2nc(N(CCO)CCO)nc(N3CCCCC3)c2n1,31%,-2%,-3%,i,i,40µM*
Cc1cc(=O)cc(C)n1-c1ccccc1N1CCOCC1,-12%,-14%,-6%,7.9µM*,i,-2%
SMILES,DNA Pol III inh,Hsp90 Hop PPI,BRCT inh red,Tau filament bind,YjeE inh,BRCT inh green
C=CC(C)(C)c1[nH]c2ccccc2c1C1=C(O)C(=O)C(c2c[nH]c3c(CC=C(C)C)cccc23)=C(O)C1=O,1.3µM*,u,-6%,32µM*,100µM*,-6%
COc1cc(NC(=O)C2CCCN2C(=O)C2CCC(C)CC2)cc(OC)c1OC (stereo unspecified),-3%,-4%,-1%,-30%,i,0%
COc1cccc(O)c1O,x,x,0%,x,x,-4%
CCn1c2ccccc2c2nnc(SCc3ccccc3)nc21,-3%,-7%[2.3 µM],0%,-22%,i,-1%
Cc1ccc(C(=O)[C@@H]2[C@@H]3[C@@H](C(=O)[C@@H]4OC[C@H]3O4)[C@@H]3C=Cc4ccccc4N23)cc1,-3%,u,x,32µM*,i,x
COc1cc2c(cc1OC)-c1c(OC)c(OC)cc3ccnc(c13)C2=O,u,u,1%,32µM*,i,-11%
Nc1ncnc2c1nc(Sc1ccc(Cl)cc1)n2[C@@H]1O[C@H]2COP(=O)(O)O[C@@H]2[C@H]1O,6%,-1%,-2%,8%,i,-2%
O=C(Cn1c(-c2ccccc2)noc1=O)Nc1ccc(N2CCCCCC2)cc1,-1%,u,-2%,13µM*,i,0%
Nc1c(S(=O)(=O)c2cccs2)c2nc3ccccc3nc2n1Cc1ccc2c(c1)OCO2,12%,19%,1%,100%,i,1%
COc1cc(C2Nc3ccc4ncccc4c3C3=C2C(=O)CCC3)cc(OC)c1O (stereo unspecified),-1%,-8%,-3%,21%,i,-8%
c1ccc(Cc2nnc3sc(-c4ccco4)nn23)cc1,-6%,-1%,0%,16µM*,i,2%
CCCOC(=O)c1ccc(Oc2cn[nH]c2-c2ccc(OC)cc2O)cc1,-11%,7%,-2%,13µM*,i,4%
N#Cc1c(N2CCCC2)nc(N)c2c(N)nc(N3CCCC3)cc12,0%,25µM*,-4%,-26%,i,5%
COc1ccc(Nc2nc(-c3sc(N)nc3C)cs2)cc1,-6%,u,0%,13µM*,i,2%
Cc1cc(-c2ccc(N=Nc3cc(S(=O)(=O)O)c4ccccc4c3N)c(C)c2)ccc1N=Nc1cc(S(=O)(=O)O)c2ccccc2c1N,u,1.3µM*,-10%,0.02µM*,i,-8%
CCC(C)n1cnc2c(c1=O)c1nc3ccccc3nc1n2Cc1ccc2c(c1)OCO2 (stereo unspecified),-2%,3%,0%,3.2µM*,i,0%
